Records with an inconclusive call do not appear. Activity calls are given as the source filed them. Unless noted, how the calls were made is not given here.
Key:
[1] = rapamycin-like changes in RPL19A-GFP expression – cell-based, S. cerevisiae, multiplex flow cytometry, primary screen (AID 1862; in the data active means percent of DMSO control GFP below about 86%;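 further: lower values mimic rapamycin by blocking the RPL19A rise seen in DMSO cells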); conditions: S. cerevisiae RPL19A-GFP strain, flow cytometry fluorescence, 3 h; at 10 µM; stronger effect = lower value
[2] = TOR pathway GLN3 branch reporter MEP2-GFP changes – S. cerevisiae, multiplex flow cytometry, primary screen (AID 1867;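 active means GFP response, as percent of the DMSO control, above the screen-wide mean plus 3 SD, about 139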;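 further: median GFP channel fluorescence of barcode-gated MEP2-GFP cells measured by flow cytometry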); conditions: S. cerevisiae MEP2-GFP strain, 3 h, at 10 µM, stronger effect = higher value
[3] = TOR pathway RTG branch CIT2 reporter changes – S. cerevisiae, GFP fusion, multiplex flow cytometry, primary screen (AID 1870;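 active means percent response above a set limit, the screen-wide mean plus 3 SD, cut at about 130% in these data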;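 further: barcoded CIT2-GFP strain pooled with four other GFP strains with rapamycin as positive control; median GFP fluorescence per well over plate mean of DMSO wells so 100% = DMSO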); conditions: S. cerevisiae CIT2-GFP expression, 3 h, at 10 µM, stronger effect = higher value
[4] = TOR pathway LAP4-GFP level changes – S. cerevisiae, multiplex flow cytometry, primary screen (AID 1873;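 active means GFP signal, as percent of the solvent control, above the screen mean plus 3 SD, about 149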); conditions: S. cerevisiae LAP4-GFP expression, 3 h, at 10 µM, stronger effect = higher value
[5] = yeast AGP1-GFP level changes, GLN3 branch – cell-based, multiplex flow cytometry, S. cerevisiae, primary screen (AID 1887;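 active means GFP signal above the screen-wide mean plus 3 SD, that is over about 124.5% of the solvent control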;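 further: AGP1-GFP fusion strain of S. cerevisiae within a five-strain barcoded multiplex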); conditions: 3 h, at 10 µM, stronger effect = higher value
[6] = reduced mouse 2C T cell binding to pMHC/ICAM-1 vesicles – MLPCN validation set, flow cytometry, LFA-1/ICAM-1 modulator project, pilot screen (AID 2523;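 active means response below a set limit, under 55% cells CD8-positive and vesicle-bound, and CD8 cells' 90th-percentile brightness under 279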;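 on vesicle binding response: mean PE anti-B7-1 fluorescence of CD8+ cells relative to row control; 100% = QL9-loaded vesicles with DMSO vehicle in the same plate row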); conditions: 2C mouse CD8+ T cells, at 7 µM, stronger effect = lower value; double positive events: measured here: CD8+/vesicle+ event percentage
[7] = target: Integrin beta-1 (Homo sapiens) + Integrin alpha-4 (Homo sapiens) (UniProt P13612+P05556); experiment: alpha4beta1 integrin LIBS antibody binding reduction – U937 cells, HUTS-21 mAb, flow cytometry, validation set, VLA-4 allosteric modulator project, pilot screen (AID 2674;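 active means inhibition above 50%, about 3 SD of the validation set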;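 further: antibody binding induced by the VLA-4 ligand LDV present at three times its Kd; 0% = LDV ligand with antibody and no compound and 100% = antibody without LDV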); conditions: HUTS-21 LIBS mAb binding, at 6.7 µM, stronger effect = higher value
[8] = calorie-restriction mimetic ROS inhibitors, yeast – validation compound set, pilot screen (AID 2706;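 active means superoxide response below 65% of plate, a cut near 3 SD across the whole screen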;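 further: yeast exposed to compound for one week at 30 degrees C before staining; 100% = mean of all compound wells on the same plate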); conditions: S. cerevisiae aging, superoxide DHE fluorescence; at 10 µM; stronger effect = lower value
[9] = target: Beta-adrenergic receptor kinase 1 (Homo sapiens) (UniProt P25098); experiment: GRK2 binders displacing RNA aptamer, biochemical, validation, human GRK2, bead flow cytometry (AID 488806;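 active means aptamer binding inhibition above 30%, about 3 SD of noise from non-fluorescent compounds; inactive means inhibition at or below 30%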); conditions: bead-bound GRK2, FAM-aptamer displacement, at 10 µM, stronger effect = higher value
[10] = target: Beta-2 adrenergic receptor (Homo sapiens) (UniProt P07550); experiment: agonist-induced loss of surface beta2AR – cell-based, FAP fluorogen, flow cytometry, validation set, pilot screen (AID 504459;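 active means percent response above 42, roughly 3 SD of non-fluorescent test compounds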;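 further: agonist-driven loss of surface beta2AR via internalization measured by FAP dye flow cytometry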); conditions: Am2.2-beta2AR cells, at 10 µM, stronger effect = higher value
[11] = target: AP-2 complex subunit beta (Homo sapiens) (UniProt P63010); experiment: beta-arrestin/AP2 interaction blockers – biochemical, validation set, GST-AP2 beads, flow cytometry, pilot screen (AID 504541;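 active means inhibition above 54%, about 3 SD of non-fluorescent compounds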;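 further: AP2 carries R879A mutation and is captured from E. coli lysate; bead-bound FITC arrestin peptide fluorescence measuring arrestin peptide binding to AP2; 0% = DMSO wells and 100% = excess unlabeled arrestin peptide control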); conditions: FITC arrestin peptide, at 10 µM, stronger effect = higher value
[12] = cytosolic pH regulators acting via V-ATPase – S. cerevisiae, pHLuorin, HTS validation (AID 504600; in the data active means response above about 15%;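 further: plate controls were DMSO for no effect and reference compound for full effect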); conditions: V-ATPase proton transport, at 10 µM, stronger effect = higher value
[13] = tested on: anti-desmoglein-3 scFv antibody binding to human DSG3; experiment: blockers of pathogenic pemphigus antibody–desmoglein-3 binding – biochemical, validation compound set, bead-based, flow cytometry, pilot screen (AID 588368;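 active means binding below the plate cutoff, the plate median minus 3 SD, with a reading above zero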;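 further: signal is the median channel fluorescence of bead-bound GFP antibody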); conditions: Protein G beads, DSG3-Fc, scFv-GFP binding, at 10 µM, stronger effect = lower value
[14] = tested on: Botulinum neurotoxin type F light chain protease (Clostridium botulinum); experiment: Clostridium botulinum type F light chain protease inhibitors, microsphere substrate cleavage, validation (AID 588459); conditions: multiplex microsphere protease substrate cleavage assay, flow cytometry; at 10 µM; stronger effect = higher value
[15] = target: Botulinum neurotoxin type A (Clostridium botulinum) (UniProt P0DPI0); experiment: BoNT/A light chain protease inhibitors, biochemical, multiplex microsphere flow cytometry, validation set (AID 588460); conditions: at 10 µM, stronger effect = higher value
[16] = target: Lethal factor (Bacillus anthracis) (UniProt P15917); experiment: Bacillus anthracis lethal factor inhibition, microsphere flow cytometry protease assay, validation at 10 µM (AID 588461); conditions: multiplex microsphere protease cleavage assay, stronger effect = higher value
[17] = Nile Red efflux blockade in pump-expressing yeast – validation compound set, multiplex, phenotypic, pilot screen (AID 588506;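 active means efflux inhibition above 0.42, the validation set average plus 4 SD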;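 further: Nile Red retained in cells so higher fluorescence means more efflux inhibition; 0 = negative control wells and 1 = enniatin B 25 µM full block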); conditions: S. cerevisiae pump-expressing triplex, Nile Red efflux flow cytometry; at 10 µM; stronger effect = higher value
[18] = target: ATP-binding cassette sub-family B member 6 (Homo sapiens) (UniProt Q9NP58); experiment: blockers of ABCB6-driven porphyrin uptake – K562-ABCB6 cells, flow cytometry, validation set, pilot screen (AID 588550;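 active means inhibition above the screen-wide mean plus 3 SD, about 51%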;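 further: 0% = DMSO wells and 100% = benzethonium chloride 70 µM positive control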); conditions: K562-ABCB6 porphyrin accumulation, 1 h, at 10 µM, stronger effect = higher value
[19] = AML differentiation inducers, ER-HoxA9 marrow cells – cell-based, GFP/MAC1 double positive, flow cytometry, validation set, primary screen (AID 588685;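 active means differentiation response of at least 50%, scaled between solvent and reference control, from cells with both markers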;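 further: compound exposure lasts four days before antibody staining and flow analysis; 0% = DMSO wells and 100% = 5 µM fulvestrant positive control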); conditions: stronger effect = higher value

Beta-2 adrenergic receptor (Homo sapiens), sequence (P07550 whole entry, looked up): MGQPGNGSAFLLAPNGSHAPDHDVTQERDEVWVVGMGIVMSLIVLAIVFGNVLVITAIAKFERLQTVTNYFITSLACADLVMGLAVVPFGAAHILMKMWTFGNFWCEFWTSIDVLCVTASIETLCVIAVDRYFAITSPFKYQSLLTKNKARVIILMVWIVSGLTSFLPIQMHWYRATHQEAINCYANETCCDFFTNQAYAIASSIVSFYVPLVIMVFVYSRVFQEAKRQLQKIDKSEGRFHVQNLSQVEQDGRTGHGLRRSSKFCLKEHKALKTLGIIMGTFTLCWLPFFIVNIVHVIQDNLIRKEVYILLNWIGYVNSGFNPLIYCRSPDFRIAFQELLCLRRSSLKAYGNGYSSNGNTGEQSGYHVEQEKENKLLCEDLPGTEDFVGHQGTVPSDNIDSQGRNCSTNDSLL
Integrin beta-1 (Homo sapiens) + Integrin alpha-4 (Homo sapiens), sequence (P05556 whole entry, looked up): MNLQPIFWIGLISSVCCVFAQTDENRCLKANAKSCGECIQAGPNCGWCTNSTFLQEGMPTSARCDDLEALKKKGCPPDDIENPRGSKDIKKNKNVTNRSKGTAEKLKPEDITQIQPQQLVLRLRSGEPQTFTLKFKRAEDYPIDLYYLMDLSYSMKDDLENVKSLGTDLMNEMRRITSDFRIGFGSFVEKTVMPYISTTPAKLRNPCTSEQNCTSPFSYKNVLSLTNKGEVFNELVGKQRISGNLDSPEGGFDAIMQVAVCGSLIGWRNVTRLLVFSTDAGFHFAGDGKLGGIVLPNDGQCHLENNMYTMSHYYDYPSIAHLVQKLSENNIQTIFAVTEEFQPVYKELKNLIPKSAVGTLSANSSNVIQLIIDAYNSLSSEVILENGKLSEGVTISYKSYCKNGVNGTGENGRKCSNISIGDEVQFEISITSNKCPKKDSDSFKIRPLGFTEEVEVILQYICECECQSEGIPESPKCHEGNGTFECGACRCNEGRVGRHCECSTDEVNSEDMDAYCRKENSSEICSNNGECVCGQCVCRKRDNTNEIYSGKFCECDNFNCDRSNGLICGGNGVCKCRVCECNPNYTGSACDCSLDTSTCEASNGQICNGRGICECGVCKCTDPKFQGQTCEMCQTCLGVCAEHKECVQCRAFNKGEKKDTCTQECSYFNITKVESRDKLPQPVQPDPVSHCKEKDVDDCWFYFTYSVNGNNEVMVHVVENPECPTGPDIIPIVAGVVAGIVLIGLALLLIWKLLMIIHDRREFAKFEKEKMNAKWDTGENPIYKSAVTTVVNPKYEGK
Integrin beta-1 (Homo sapiens) + Integrin alpha-4 (Homo sapiens), sequence (P13612 whole entry, looked up): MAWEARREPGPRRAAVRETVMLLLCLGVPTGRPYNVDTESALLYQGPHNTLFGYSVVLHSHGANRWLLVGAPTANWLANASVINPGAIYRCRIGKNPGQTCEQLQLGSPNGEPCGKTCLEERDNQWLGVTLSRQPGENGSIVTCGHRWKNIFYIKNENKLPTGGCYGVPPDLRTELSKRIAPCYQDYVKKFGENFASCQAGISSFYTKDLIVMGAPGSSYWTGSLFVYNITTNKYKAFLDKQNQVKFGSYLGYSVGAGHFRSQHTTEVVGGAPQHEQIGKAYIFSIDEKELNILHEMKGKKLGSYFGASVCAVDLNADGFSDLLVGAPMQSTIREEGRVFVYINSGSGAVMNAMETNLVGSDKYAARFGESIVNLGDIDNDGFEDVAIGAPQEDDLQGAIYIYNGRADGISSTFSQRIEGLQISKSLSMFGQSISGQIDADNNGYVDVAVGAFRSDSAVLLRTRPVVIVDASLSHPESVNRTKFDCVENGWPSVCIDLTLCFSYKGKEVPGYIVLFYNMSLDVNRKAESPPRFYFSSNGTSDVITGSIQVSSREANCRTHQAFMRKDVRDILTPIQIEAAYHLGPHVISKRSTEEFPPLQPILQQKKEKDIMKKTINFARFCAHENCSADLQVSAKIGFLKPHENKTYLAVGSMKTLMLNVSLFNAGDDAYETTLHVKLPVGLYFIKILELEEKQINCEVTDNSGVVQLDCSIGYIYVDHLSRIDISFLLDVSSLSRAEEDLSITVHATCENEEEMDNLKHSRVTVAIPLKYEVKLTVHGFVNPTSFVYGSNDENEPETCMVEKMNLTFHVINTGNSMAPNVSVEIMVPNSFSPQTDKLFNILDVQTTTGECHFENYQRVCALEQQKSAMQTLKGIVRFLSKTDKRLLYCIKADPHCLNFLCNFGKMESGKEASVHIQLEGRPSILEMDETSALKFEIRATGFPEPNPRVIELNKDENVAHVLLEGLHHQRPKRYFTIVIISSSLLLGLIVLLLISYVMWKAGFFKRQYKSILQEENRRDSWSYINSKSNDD
ATP-binding cassette sub-family B member 6 (Homo sapiens), sequence (Q9NP58 whole entry, looked up): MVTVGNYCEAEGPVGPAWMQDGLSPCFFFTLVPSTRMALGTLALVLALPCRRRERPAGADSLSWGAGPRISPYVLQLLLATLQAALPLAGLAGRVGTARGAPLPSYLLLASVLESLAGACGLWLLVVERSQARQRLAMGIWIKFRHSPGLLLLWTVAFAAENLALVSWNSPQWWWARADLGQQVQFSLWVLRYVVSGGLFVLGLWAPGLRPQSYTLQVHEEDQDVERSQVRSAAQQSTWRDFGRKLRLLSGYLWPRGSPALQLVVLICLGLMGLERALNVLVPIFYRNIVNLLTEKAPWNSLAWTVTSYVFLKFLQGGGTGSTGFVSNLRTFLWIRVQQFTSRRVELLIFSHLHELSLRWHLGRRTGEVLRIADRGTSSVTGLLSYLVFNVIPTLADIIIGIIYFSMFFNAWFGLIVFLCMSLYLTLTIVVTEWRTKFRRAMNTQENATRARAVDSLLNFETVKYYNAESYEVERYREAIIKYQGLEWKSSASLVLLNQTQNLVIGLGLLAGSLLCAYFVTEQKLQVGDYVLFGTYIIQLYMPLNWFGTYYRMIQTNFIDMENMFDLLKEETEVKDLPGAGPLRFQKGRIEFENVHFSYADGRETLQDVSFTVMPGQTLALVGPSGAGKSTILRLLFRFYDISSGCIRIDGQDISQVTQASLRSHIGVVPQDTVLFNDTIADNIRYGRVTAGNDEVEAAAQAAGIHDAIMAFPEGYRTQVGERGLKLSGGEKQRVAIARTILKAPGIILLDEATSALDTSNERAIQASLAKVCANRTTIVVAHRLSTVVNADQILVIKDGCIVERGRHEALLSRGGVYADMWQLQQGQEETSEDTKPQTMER
Botulinum neurotoxin type A (Clostridium botulinum), sequence (P0DPI0 whole entry, looked up): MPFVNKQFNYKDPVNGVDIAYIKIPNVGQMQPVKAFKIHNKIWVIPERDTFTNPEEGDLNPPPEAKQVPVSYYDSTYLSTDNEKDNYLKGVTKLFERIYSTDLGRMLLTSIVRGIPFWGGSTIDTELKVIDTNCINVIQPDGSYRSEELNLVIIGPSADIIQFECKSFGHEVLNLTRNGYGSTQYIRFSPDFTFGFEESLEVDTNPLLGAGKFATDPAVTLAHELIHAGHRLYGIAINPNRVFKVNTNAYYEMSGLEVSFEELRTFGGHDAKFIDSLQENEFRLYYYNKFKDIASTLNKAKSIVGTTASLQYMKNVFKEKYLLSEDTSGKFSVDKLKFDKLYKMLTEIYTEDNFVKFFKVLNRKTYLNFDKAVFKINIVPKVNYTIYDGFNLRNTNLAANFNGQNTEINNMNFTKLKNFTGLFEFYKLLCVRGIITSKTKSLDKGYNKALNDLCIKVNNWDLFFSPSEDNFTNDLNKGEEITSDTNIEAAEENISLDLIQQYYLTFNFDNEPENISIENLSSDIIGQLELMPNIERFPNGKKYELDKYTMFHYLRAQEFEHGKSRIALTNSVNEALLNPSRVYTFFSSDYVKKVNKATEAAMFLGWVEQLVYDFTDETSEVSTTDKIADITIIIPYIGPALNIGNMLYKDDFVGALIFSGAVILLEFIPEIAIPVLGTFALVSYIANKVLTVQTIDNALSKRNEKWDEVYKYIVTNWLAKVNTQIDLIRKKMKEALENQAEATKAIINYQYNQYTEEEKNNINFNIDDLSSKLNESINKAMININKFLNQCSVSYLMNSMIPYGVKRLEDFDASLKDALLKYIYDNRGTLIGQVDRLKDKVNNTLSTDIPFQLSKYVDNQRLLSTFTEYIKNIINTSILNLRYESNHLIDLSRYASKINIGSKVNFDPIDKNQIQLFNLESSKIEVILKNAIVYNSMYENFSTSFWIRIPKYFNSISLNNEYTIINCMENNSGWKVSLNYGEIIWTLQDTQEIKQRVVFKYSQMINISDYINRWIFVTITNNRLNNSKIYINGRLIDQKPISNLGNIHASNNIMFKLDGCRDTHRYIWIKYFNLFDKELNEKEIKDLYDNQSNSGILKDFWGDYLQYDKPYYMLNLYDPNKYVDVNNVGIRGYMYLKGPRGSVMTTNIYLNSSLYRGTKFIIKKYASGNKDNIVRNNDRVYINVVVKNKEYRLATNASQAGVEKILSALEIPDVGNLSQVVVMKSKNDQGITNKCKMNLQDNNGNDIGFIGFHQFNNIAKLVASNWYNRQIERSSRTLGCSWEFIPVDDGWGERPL
Beta-adrenergic receptor kinase 1 (Homo sapiens), sequence (P25098 whole entry, looked up): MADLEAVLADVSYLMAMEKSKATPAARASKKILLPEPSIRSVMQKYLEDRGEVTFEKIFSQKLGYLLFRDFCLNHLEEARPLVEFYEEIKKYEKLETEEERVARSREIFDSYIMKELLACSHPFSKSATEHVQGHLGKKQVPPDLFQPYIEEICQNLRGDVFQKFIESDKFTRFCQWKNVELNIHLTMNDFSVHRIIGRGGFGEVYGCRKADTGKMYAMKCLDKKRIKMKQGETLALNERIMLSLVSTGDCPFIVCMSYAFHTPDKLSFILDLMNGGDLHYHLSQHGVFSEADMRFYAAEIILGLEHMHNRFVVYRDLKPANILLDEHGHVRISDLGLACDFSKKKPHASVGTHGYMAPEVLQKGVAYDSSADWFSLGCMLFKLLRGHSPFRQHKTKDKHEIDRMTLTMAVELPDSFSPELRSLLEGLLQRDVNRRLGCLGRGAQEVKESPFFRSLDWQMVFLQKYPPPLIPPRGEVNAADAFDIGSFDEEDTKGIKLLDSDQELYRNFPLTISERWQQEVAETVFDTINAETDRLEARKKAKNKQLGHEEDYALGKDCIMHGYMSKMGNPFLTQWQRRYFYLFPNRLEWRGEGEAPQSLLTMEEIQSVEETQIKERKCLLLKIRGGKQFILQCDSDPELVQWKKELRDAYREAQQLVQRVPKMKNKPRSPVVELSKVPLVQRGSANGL

C[C@H]1CCCC(=O)CCC/C=C/c2cc(O)cc(O)c2C(=O)O1
57.4%: double positive events [6]
inactive: percent of DMSO control GFP [1] 102% | GFP response vs DMSO [2] 104% | percent response of DMSO control [3] 96% | GFP response vs DMSO [4] 96.5% | GFP response, % of DMSO [5] 98.3% | vesicle binding response [6] 138% | inhibition [7] -0.31% | superoxide response (% of plate) [8] 102% | aptamer binding inhibition [9] 3% | response [10] 2.24% | inhibition [11] -2.22% | response [12] 0.54% | binding (% of control) [13] 99% | inhibition [14] 5.6% | inhibition [15] 0.5% | inhibition [16] 0.4% | efflux inhibition (fraction of control) [17] -0.09 | inhibition [18] 3% | differentiation response [19] -5.68%

O=c1c2ccccc2[se]n1-c1ccccc1
active: inhibition [11] 116% | binding (% of control) [13] 9.72% | inhibition [14] 33.2% | inhibition [15] 92.6% | efflux inhibition (fraction of control) [17] 37.3
inactive: percent of DMSO control GFP [1] 99.6% | GFP response vs DMSO [2] 94.6% | percent response of DMSO control [3] 110% | GFP response vs DMSO [4] 94.4% | GFP response, % of DMSO [5] 99.2% | vesicle binding response [6] 111% | inhibition [7] 15.4% | superoxide response (% of plate) [8] 120% | aptamer binding inhibition [9] 5% | response [10] 12.7% | response [12] -0.76% | inhibition [16] -9.3% | inhibition [18] 5% | differentiation response [19] 0.41%
57.5%: double positive events [6]

C[C@@H]1O[C@@H](O[C@H]2C[C@@H](O)[C@]3(CO)[C@H]4[C@H](O)C[C@]5(C)[C@@H](C6COC(=O)C6)CC[C@]5(O)[C@@H]4CC[C@]3(O)C2)[C@H](O)[C@H](O)[C@H]1O (some centres undefined)
inactive: percent of DMSO control GFP [1] 97.3% | GFP response vs DMSO [2] 102% | percent response of DMSO control [3] 105% | GFP response vs DMSO [4] 112% | GFP response, % of DMSO [5] 119% | vesicle binding response [6] 183% | inhibition [7] 6.55% | superoxide response (% of plate) [8] 94.2% | aptamer binding inhibition [9] 1% | response [10] -12.8% | inhibition [11] -5.57% | response [12] -2.1% | binding (% of control) [13] 104% | inhibition [14] -0.5% | inhibition [15] -0.7% | inhibition [16] 3.5% | efflux inhibition (fraction of control) [17] -0.04 | inhibition [18] -3% | differentiation response [19] -4%
62.7%: double positive events [6]

CCOc1ccc(C2C(C#N)=C(N)Oc3c2c(=O)oc2ccccc32)cc1 (centres undefined)
59.3%: double positive events [6]
inactive: percent of DMSO control GFP [1] 104% | GFP response vs DMSO [2] 99.6% | percent response of DMSO control [3] 102% | GFP response vs DMSO [4] 102% | GFP response, % of DMSO [5] 101% | vesicle binding response [6] 213% | inhibition [7] 9.13% | superoxide response (% of plate) [8] 103% | aptamer binding inhibition [9] 4% | response [10] -0.19% | inhibition [11] 22.7% | response [12] -3.38% | binding (% of control) [13] 104% | inhibition [14] -0.4% | inhibition [15] 0.3% | inhibition [16] 0.5% | efflux inhibition (fraction of control) [17] -0.13 | inhibition [18] 5% | differentiation response [19] -23.2%

Clc1ccc(COC(Cn2ccnc2)c2ccc(Cl)cc2Cl)cc1 (centres undefined)
62.7%: double positive events [6]
inactive: percent of DMSO control GFP [1] 104% | GFP response vs DMSO [2] 111% | percent response of DMSO control [3] 107% | GFP response vs DMSO [4] 120% | GFP response, % of DMSO [5] 103% | vesicle binding response [6] 183% | inhibition [7] -1.09% | superoxide response (% of plate) [8] 121% | aptamer binding inhibition [9] 3% | response [10] 3.99% | inhibition [11] 16.5% | response [12] 2.69% | binding (% of control) [13] 105% | inhibition [14] -1.3% | inhibition [15] -0.4% | inhibition [16] -7% | efflux inhibition (fraction of control) [17] -0.28 | inhibition [18] -31% | differentiation response [19] 1.28%

C[C@]12CCC(=O)C=C1CC[C@@H]1[C@@H]2CC[C@]2(C)C(=O)CC[C@@H]12
66.1%: double positive events [6]
inactive: percent of DMSO control GFP [1] 97.6% | GFP response vs DMSO [2] 95.1% | percent response of DMSO control [3] 80.3% | GFP response vs DMSO [4] 106% | GFP response, % of DMSO [5] 84.2% | vesicle binding response [6] 210% | inhibition [7] 1.62% | aptamer binding inhibition [9] 1% | response [10] -0.98% | inhibition [11] -7.92% | response [12] -1.25% | binding (% of control) [13] 99.8% | inhibition [14] -2.7% | inhibition [15] -2.1% | inhibition [16] -3.5% | efflux inhibition (fraction of control) [17] 0.05 | inhibition [18] 9% | differentiation response [19] 11%

O=C1NCCN2CCCC12 (centres undefined)
inactive: percent of DMSO control GFP [1] 100% | GFP response vs DMSO [2] 99.7% | percent response of DMSO control [3] 102% | GFP response vs DMSO [4] 93.7% | GFP response, % of DMSO [5] 102% | vesicle binding response [6] 108% | inhibition [7] 12.3% | superoxide response (% of plate) [8] 92.8% | aptamer binding inhibition [9] 0% | response [10] 0.01% | inhibition [11] 4.79% | binding (% of control) [13] 101% | inhibition [14] -0.2% | inhibition [15] -0.6% | inhibition [16] 5.9% | efflux inhibition (fraction of control) [17] -0.09 | inhibition [18] 21% | differentiation response [19] -11.9%
active: response [12] 113%
58.7%: double positive events [6]

CCN(CC)CCOC(=O)C(O)(c1ccccc1)c1ccccc1
62%: double positive events [6]
inactive: percent of DMSO control GFP [1] 102% | GFP response vs DMSO [2] 108% | percent response of DMSO control [3] 96.5% | GFP response vs DMSO [4] 92.6% | GFP response, % of DMSO [5] 94.5% | vesicle binding response [6] 152% | inhibition [7] 2.93% | superoxide response (% of plate) [8] 90.4% | aptamer binding inhibition [9] 2% | response [10] 10.4% | inhibition [11] 0.48% | response [12] -1.11% | binding (% of control) [13] 108% | inhibition [14] -2% | inhibition [15] -0.9% | inhibition [16] -5.6% | efflux inhibition (fraction of control) [17] -0.095 | inhibition [18] -101% | differentiation response [19] 7.13%

Reference: PubChem BioAssay
